Bioassay records (PubChem BioAssay)
Mdm2 MdmX PPI – inhibitors of human Mdm2/MdmX interaction; AID 485346; inhibition, % at 8 µM; 330,000 tested, 3% active; SaOS-2 split-luciferase Mdm2/MdmX complementation, luminescence; O15151+Q00987;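 active means inhibition of at least 50% at 8 µM in the primary screen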
697 NFkB inh – lowers PMA/ionomycin-induced NF-kB signal in 697 B cells | 697 B-cell NF-kB luciferase reporter, 16 h | inhibition, % at 4 µM | 330,000 tested, 0.33% active | AID 435022; in the data active means inhibition above about 35%
Jurkat NFkB inh – inhibitors of the PMA/ionomycin-induced NF-kB reporter in Jurkat cells. inhibition, % at 4 µM. PMA/ionomycin-induced NF-kB luciferase reporter, luminescence. 330,000 tested, 0.53% active; in the data active means inhibition above about 50%
Shn3 3UTR inh – reduces Shn3 3'UTR luciferase signal in osteoblasts | inhibition, % at 12.5 µM | AID 588674 | 360,000 tested, 0.52% active | Clone20 osteoblast Shn3 3'UTR firefly luciferase, 24 h;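 active means mean inhibition of at least 75% with every replicate also reaching 75%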;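 further: 0% = median of neutral control wells and 100% = pilot-screen positive control compound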
Gli-Sufu antag – Gli-Sufu pathway antagonism; Sufu-KO-LIGHT fibroblasts, Gli luciferase reporter luminescence; inhibition, % at 5 µM; 340,000 tested, 0.74% active;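 active means inhibition above about 55%, limit read from the data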;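 further: 0% = DMSO-treated cells and 100% = wells with medium but no cells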
Mdm2-MdmX conf – human Mdm2/MdmX binding inhibition, confirmed; shares compounds with Mdm2 MdmX PPI; luminescent assay; inhibition, % at 8 µM; 10,000 tested, 55% active; AID 489028; in the data active means inhibition above about 40%
Full FLuc ctr – full-length luciferase inhibition in Mdm2/MdmX counter-screen; shares compounds with Mdm2 MdmX PPI; SaOS-2 full-length luciferase counterscreen, luminescence; inhibition, % at 8 µM; 6,200 tested, 77% active; AID 504607;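 active means mean inhibition at 8 µM reaching about 37%, which flags the compound as non-specific, limit read from the data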;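 further: p53-null SaOS-2 cells with luciferase driven by a doxycycline-inducible promoter; compound on cells about two nights before reading with doxycycline added after day one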
* hit, by the source's call; x = no result shown. The list is not random: actives were taken first. Their share in the collection is about 3.8%.

SMILES | Mdm2 MdmX PPI | 697 NFkB inh | Jurkat NFkB inh | Shn3 3UTR inh | Gli-Sufu antag | Mdm2-MdmX conf | Full FLuc ctr
Cc1cc2c(N=NC(=O)C3CC3c3ccccc3)c(O)[nH]c2cc1Br (centres undefined) | 54* | -19 | 7 | 0 | -1 | -8 | x
Cc1[nH]c2c(ccc3cccnc32)c1C | 12 | -8 | -16 | x | -16 | x | x
Cc1ccc(S(=O)(=O)N2CCCCC2)cc1NC(=O)Cn1ncc(Cl)c(Cl)c1=O | 97* | -37 | 15 | 100* | 1 | 99* | 55*
CCn1c(=O)n(CC)c2cc(N3CCCC3)c(NC(=O)c3cc(Cl)ccc3OC)cc21 | 64* | -14 | -22 | -3 | 17 | 21 | x
Cc1ccccc1CSc1nnc(-c2ccncc2)n1C | 29 | 13 | -9 | 4 | -19 | x | x
CCCN(CC(=O)Nc1cc(Cl)ccc1Cl)C(=O)c1ccccn1 | 5 | 9 | -10 | 3 | 4 | x | x
O=C(COc1ccc(Cl)cc1Br)Nc1ccncc1 | -16 | -3 | -41 | -17 | -13 | x | x
Cc1ccc(C)c(NC(=O)Cn2nnc(-c3ccc(N4CCOCC4)cc3)n2)c1 | 83* | -8 | -30 | 2 | -26 | 38 | 83*
COc1cc(C(=O)Nc2ccc(Cl)c([N+](=O)[O-])c2)cc(OC)c1OC | 57* | -3 | -10 | 0 | 20 | 5 | x
COc1cc(OC)cc(C(=O)NC(=S)Nc2nc(-c3cc4ccccc4o3)cs2)c1 | 65* | -4 | -20 | -14 | -9 | 0 | x
O=C(N/N=C/c1cccc(Cl)c1)c1c(O)c2c([nH]c1=O)CCCC2 | 69* | -47 | -49 | x | 3 | -19 | x
O=C(C[n+]1cc(-c2ccccc2)n2c1CCCCC2)c1ccc(Br)cc1 | 35 | 7 | 10 | 13 | 31 | x | x
NNC(=O)COc1ccc(F)cc1 | 7 | 2 | 10 | -25 | -13 | x | x
CNC(=S)N(CCc1cccc(C)c1)Cc1cc2cc(OC)c(OC)cc2[nH]c1=O | -3 | -28 | -14 | 5 | 8 | x | x
CCN1C(=O)[C@H]2[C@H]3CN=C(SCc4ccc(Cl)cc4)N3[C@@](Cc3ccccc3)(C(=O)OC)[C@H]2C1=O | 48 | -19 | x | -4 | 8 | x | x
Cc1ccc(S(=O)(=O)Nc2ccccc2C(=O)N2CCN(C)CC2)cc1 | 13 | 17 | 7 | 9 | 2 | x | x
CC(C)C(NC(=O)C1CC(=O)N(Cc2ccccc2)C1)c1nc2ccccc2[nH]1 (centres undefined) | 16 | 1 | -3 | -21 | 1 | x | x
COc1ccccc1-c1cc2nc(C)c(CCC(=O)NCc3ccc(F)cc3)c(C)n2n1 | -3 | 16 | -2 | 15 | -5 | x | x
NC(c1ccncc1)c1ccc(Cl)cc1 (centres undefined) | x | x | x | -6 | x | x | x
CCOC(=O)c1c(-c2ccc(OC)cc2)csc1NC(=O)COc1ccc2c(C)cc(=O)oc2c1 | 61* | 0 | 23 | 10 | 17 | 14 | x
CN(C)S(=O)(=O)c1cccc(C(=O)OCC(=O)Nc2ccc3c(c2)OCCO3)c1 | -5 | 1 | -12 | -19 | -1 | x | x
CC(C)c1ccc(NC(=O)COC(=O)C2CCCCC2)cc1 | -30 | 11 | -10 | -4 | -16 | x | x
N#Cc1c(N)nc2c(c1-c1ccc3c(c1)OCO3)CCc1ccccc1-2 | 65* | -3 | -4 | 4 | 17 | 36 | 92*
COCCn1c(=N)c(C(=O)NCCc2ccccc2)cc2c(=O)n3cccc(C)c3nc21 | 9 | -58 | -14 | 11 | -3 | x | x
C/C(=N\Nc1nc(-c2ccccn2)nc2ccccc12)c1ccc(F)cc1 | 75* | -9 | 19 | -21 | 9 | 38 | 34
SMILES | Mdm2 MdmX PPI | 697 NFkB inh | Jurkat NFkB inh | Shn3 3UTR inh | Gli-Sufu antag | Mdm2-MdmX conf | Full FLuc ctr
FC(F)(F)c1cccc(NC(=S)NNC(=S)Nc2ccc(Cl)cc2)c1 | 80* | 18 | 2 | x | x | 26 | x
COc1ccc(CN(C(=O)/C=C/C(=O)c2ccc(OC)cc2O)C(C(=O)NC2CCCCC2)c2ccncc2)cc1 (centres undefined) | -17 | 10 | 5 | -2 | 10 | x | x
FC(F)(F)c1cc(CCN2CCNC[C@@H]2Cc2ccccc2)cc(C(F)(F)F)c1 | 51* | -8 | -3 | 40 | 31 | 20 | x
COc1cccc(C(=O)Oc2c(Br)cc(Br)cc2/C=N/NC(=O)c2cc(C)[nH]n2)c1 | 59* | 30 | 13 | 82 | 15 | 55* | 20
CCc1nn(CC(=O)NCCCc2ccccc2)c(=O)c2cc3cc(F)ccc3n12 | 56* | -5 | 18 | 0 | 3 | -1 | x
Cc1ccc2nc(Cl)c3nnnn3c2c1 | 97* | -17 | -5 | 97* | 10 | 90* | 11
O=C(Nc1nc2ccccc2n1CCOc1ccc(Cl)cc1)c1ccco1 | 67* | -14 | 7 | 47 | -3 | 50* | 72*
CCC(=O)c1ccc(OCC(O)CNC2CCCC2)cc1 (centres undefined) | -11 | 7 | -4 | 8 | -10 | x | x
Cc1cc(SCC(=O)N/N=C/c2ccc(O)cc2O)nc2ccccc12 | 74* | -56 | 7 | 92* | 16 | 73* | 32
Nc1c2nc(-c3ccccc3)[nH]c(=O)c2nc(=O)n1-c1ccccc1 | 63* | 0 | -2 | 36 | 5 | 12 | x
CCN(CC)c1ccc(/C=N\NC(=O)c2cccc3cc[nH]c23)cc1 | 50* | -33 | 28 | 9 | -30 | 39 | x
O=C(Nc1nncs1)c1cc2c(s1)CCC2 | 9 | -14 | -25 | -77 | -47 | x | x
CCOC(=O)/C=c1/s/c(=C/c2ccccc2OC)c(=O)n1CC(=O)N1CCOCC1 | x | x | x | -16 | 4 | x | x
O=C(Nc1cccc(Cl)c1)c1cccc(Oc2ccc([N+](=O)[O-])cc2Cl)c1 | 61* | -20 | -17 | 2 | -9 | 11 | x
CC(=O)Nc1c(Br)cc2c(c1Br)C(=O)c1ccccc1-2 | x | x | x | 0 | 1 | x | x
CC(C)C[C@@H]1NC(=O)[C@H](C(C)C)NC(=O)c2cc([N+](=O)[O-])cc(I)c2NCC[C@@H](C(N)=O)NC1=O | -20 | 9 | 9 | x | -2 | x | x
COCCN(Cc1cc2cc(C)ccc2n2nnnc12)C(=S)Nc1ccccc1C | 51* | -7 | 3 | -28 | 2 | 0 | x
Cc1ccc(NS(=O)(=O)c2ccc(C(=O)NNC(=O)c3ccccc3O)cc2)cc1 | 62* | -2 | 22 | 29 | 3 | 55* | 52*
O=c1c(O)c(-c2ccccc2)oc2ccccc12 | x | x | x | -1 | -9 | x | x
COC(=O)C1=C(C)NC(C)=C(C(=O)O[C@@H]2CCCN(Cc3ccccc3)C2)[C@@H]1c1cccc([N+](=O)[O-])c1 | 54* | 2 | -1 | 6 | 9 | 20 | x
COc1ccc(-c2csc3ncnc(Cl)c23)cc1 | 28 | 14 | -5 | -16 | 30 | x | x
O=C(Nc1nc(-c2ccccn2)cs1)c1cccc(S(=O)(=O)N2CCOCC2)c1 | 77* | -45 | 10 | 88* | 27 | 79* | 33
CC(C)CN1CCC(=O)N([C@H](CO)Cc2ccccc2)CC1 | -10 | 1 | 2 | 8 | 6 | x | x
